# Assay results from PubChem BioAssay (EPA / NIEHS).
# Calls of active or inactive are those of the source. How the source made its calls: active means hit-call score of the fitted dose curve at least 0.9, where 1 is the maximum; inactive means score below 0.9.
# Read-out: TIMP metallopeptidase inhibitor 1 (TIMP1), TIMP1 (gene 7076)
# Experiment: BSK_hDFCGF_TIMP1: BioMAP Diversity Plus: hDFCGF Assay for TIMP metallopeptidase inhibitor 1 (TIMP1) Biomarker Activity (AID 2283062)
# Settings: primary human foreskin fibroblasts; actives raise or lower the signal
# Procedure: BSK_hDFCGF is a cell-based, multiplexed-readout assay that uses foreskin fibroblast, a human skin primary cell, with measurements taken at 24 hours after chemical dosing in a 96-well plate.BSK_hDFCGF_TIMP1 is an assay component measured in the BSK_hDFCGF assay. It measures TIMP-1 antibody related to regulation of gene expression using ELISA technology.Data from the assay component BSK_hDFCGF_TIMP1 was analyzed into 1 assay endpoint. This assay endpoint, BSK_hDFCGF_TIMP1, was analyzed with bidirectional fitting relative to DMSO as the negative control and baseline of activity. Using a type of binding reporter, gain or loss-of-signal activity can be used to understand changes in the signaling as they relate to the gene TIMP1. Furthermore, this assay endpoint can be referred to as a primary readout, because this assay has produced multiple assay endpoints where this one serves a signaling function. To generalize the intended target to other relatable targets, this assay endpoint is annotated to the protease inhibitor intended target family, where the subfamily is metalloproteinase inhibitor.
# The levels of cell surface (or secreted, indicated by the prefix "s") biomarker endpoints were measured by ELISA. Overt cytotoxicity to cells in confluent adherent cultures (all systems other than the BT system) was assessed by measuring total protein levels using sulforhodamine B (SRB) staining in parallel cultures at the time of biomarker measurements, indicated as SRB endpoints. For proliferation assays for adherent cell types, individual cell types are cultured at sub-confluence and relative cell numbers quantified by SRB staining at time points optimized for each system (48 h: 3C and CASM3C systems; 72 h: BT and HDF3CGF systems; 96 h: SAg system). SRB was performed by staining cells with 0.1% SRB after fixation with 10% TCA and reading wells at 560 nm.Viability and proliferation of PBMC (T cells) was quantified by Alamar Blue reduction for the SAg and BT systems. For PBMC viability (referred to as PBMC Cytotoxicity within the assay endpoint names), cells were plated (75,000/well in a 96-well plate) and then chemical samples added for 1 h before addition of activators, SEB and TSST-1 (20 ng/mL final concentration each). Cells were incubated for 90 h. Then, Alamar Blue (20 uL/well) (Invitrogen, Cat DAL1100) was added for 6 h, and the plates were read with a fluorescence microplate reader at 546/580 nm (excitation/emission). For PBMC proliferation, cells were plated and activated as above but incubated for only 16 h prior to addition of Alamar Blue. Plates were read after 6 h.
SMILES,outcome,AC50
Nc1cccc(N)c1,inactive,–
CCCCCCc1ccc(O)cc1O,–,33.2 µM (active)
CC(C)CCCCCCOC(=O)c1ccc(C(=O)OCCCCCCC(C)C)c(C(=O)OCCCCCCC(C)C)c1,inactive,–
CC(=O)OCCC(C)C,inactive,–
CC/C(=C\C(=N/O)C(N)=O)C(C)[N+](=O)[O-] (stereo not given),inactive,–
CCOC(=O)c1ccc(C2CCC(NC[C@H](O)COc3ccc(O)c(NS(C)(=O)=O)c3)CC2)cc1 (stereo not given in full),–,13.4 µM (active)
COc1ccc(/C=C/S(=O)(=O)NC(=O)c2ccc(C)cc2Cl)cc1,inactive,–
C=CC(=C)CCC=C(C)C,inactive,–
CCN(C(=O)c1cc(C)cc(OC[C@H](C)Nc2ccncc2)c1)C(C)C,inactive,–
C[C@](N)(Cc1ccc(O)c(O)c1)C(=O)O,inactive,–
CC(C)CC(C)(O)C#CC(C)(O)CC(C)C (stereo not given),inactive,–
O=c1n(CC2CO2)c(=O)n(CC2CO2)c(=O)n1CC1CO1 (stereo not given),inactive,–
COc1cccc(-c2ccc(/C=C\CN3CCCCCC3)cc2Cl)c1,–,29.1 µM (active)
CN(C)c1ccc(Cc2ccc(N(C)C)cc2)cc1,inactive,–
O=P(OC(CCl)CCl)(OC(CCl)CCl)OC(CCl)CCl,inactive,–
Nc1nc2ncc(CNc3ccc(C(=O)N[C@@H](CCC(=O)O)C(=O)O)cc3)nc2c(=O)[nH]1,inactive,–
CCOC(=O)COc1ccc2c(c1)CC(NCC(O)c1cccc(Cl)c1)CC2 (stereo not given),–,28.8 µM (active)
CCOCCO,inactive,–
O=C(O)c1cccc(Oc2ccccc2)c1,inactive,–
CCc1cc(SCc2sc(-c3ccc(C(F)(F)F)cc3)nc2CN2CCN(c3ccc(OC)cc3)CC2)ccc1OCC(=O)O,–,2.53 µM (active)

SMILES,outcome,AC50
O=C(O)CC(O)C(=O)O (stereo not given),inactive,–
CCOC(=O)CC(CC(=O)OCC)(OC(C)=O)C(=O)OCC,inactive,–
O=C(O)CCN(C1(C(=O)NO)CCCC1)S(=O)(=O)c1ccc(Oc2ccc(F)cc2)cc1,inactive,–
Cn1c(=O)c2c(ncn2C)n(C)c1=O,inactive,–
Cc1c(-c2cccnc2)c2ccccc2n1CCCCC(=O)O,inactive,–
CCCCC(CC)COC(=O)c1ccc(C(=O)OCC(CC)CCCC)cc1 (stereo not given),inactive,–
CC(C)CCCCCCCOC(=O)CCCCC(=O)OCCCCCCCC(C)C,inactive,–
CCOc1cccc(-n2cc(C(=O)N3CCN(c4cc(C(=O)O)c5ccccc5c4)CC3)nc2-c2ccc(C)cc2)c1,–,13.3 µM (active)
CC(C)c1cccc(C(C)C)c1N1C(=O)c2ccc(O)cc2C1=O,–,5.39 µM (active)
O=C1OC(=O)C2C3C=CC(C3)C12 (stereo not given),inactive,–
CCCN(C1CCN(C(=O)C2CCNCC2)CC1)[C@@H]1CCc2ccc(OC)cc2C1,inactive,–
CCCCCCCCO,inactive,–
Clc1nc(Cl)c(Cl)c(Cl)c1Cl,inactive,–
C1N2CN3CN1CN(C2)C3,inactive,–
CNS(=O)(=O)c1cc(C(=O)N2CCC(CCN3C4CCC3CC(n3c(C)nc5ccccc53)C4)(c3cccc(F)c3)CC2)c(Cl)cc1F (stereo not given),inactive,–
Cc1ccc(C)c(O)c1,inactive,–
CN(C)c1ccc(N=NS(=O)(=O)O)cc1,inactive,–
Cc1[nH]cnc1C[C@H]1CCc2c(C)c3ccccc3n2C1=O,inactive,–
Cn1cnc([N+](=O)[O-])c1Sc1ncnc2nc[nH]c12,inactive,–
COc1ccc2sc(C(=O)Nc3nnn[nH]3)c(OC(C)C)c2c1,–,7.77 µM (active)
